In PubChem BioAssay (Tox21):
Results filed as inconclusive are left out. Where a call stands in place of a potency, no number is given. Active and inactive are the calls of the source. Unless noted, calls follow the shape of the dose curve; as a rule, active = well fitted curve in the direction sought with a large enough effect in the repeat runs; inconclusive = weak or mixed curves; inactive = no such curve, though single readings can be large; an effect the other way counts as inactive or inconclusive.

Experiments:
[1] = qHTS RealTime-Glo MT Cell Viability Assay in HEK293 cells - 24 hour (AID 1224886); also: nearly all actives have a fitted effect of over 50% in size; also: potency is read from the fitted curve at half-maximal effect
Procedure, shortened: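 Reads taken at 0, 8, 16, 24, 32 and 40 h from the same wells. HEK293 cells (600/well) carried RealTime-Glo reagents from seeding, with compound added after a 5 h settle at 37 C.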

[2] = qHTS RealTime-Glo MT Cell Viability Assay in HEK293 cells - 8 hour (AID 1224887); also: top concentration of the series differs between compounds; nearly all actives have a fitted effect of over 50% in size
Procedure, shortened: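 Viable HEK293 cells reduce a cell-permeant prosubstrate; the product diffuses out and is consumed by NanoLuc in the medium to give light. Compounds went in after a 5 h incubation and plates were read over the treatment course.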

[3] = qHTS RealTime-Glo MT Cell Viability Assay in HepG2 cells - 0 hour (AID 1224889); also: nearly all actives have a fitted effect of over 50% in size
Procedure, shortened: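 HepG2 suspension premixed with RealTime-Glo reagents is plated at 600 cells per well and left 5 h at 37 C/5% CO2. Compounds in DMSO then go in, and bioluminescence reflecting viable cell number is recorded over 40 h.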

[4] = qHTS assay to identify small molecule antagonists of the estrogen receptor alpha (ER-alpha) signaling pathway using the BG1 cell line in the presence of 0.1 nM 17-beta-estradiol - cell viability counter screen (AID 1259241); also: nearly all actives have a fitted effect of over 40% in size; also: potency is read from the fitted curve at half-maximal effect
Procedure, shortened: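 VM7Luc4E2 cells (endogenous full-length ER-alpha, 4xERE-luciferase), cultured 5 days in charcoal-stripped serum, exposed to compounds with 0.1 nM 17beta-estradiol (final) for 22 hr at 37C. Viability read in same wells as live-cell protease fluorescence after 30 min.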

[5] = qHTS assay to identify small molecule antagonists of the androgen receptor (AR) signaling pathway using the MDA cell line in the presence of 0.5 nM R1881 - cell viability counter screen (AID 1259242); also: nearly all actives have a fitted effect of over 45% in size; also: potency is read from the fitted curve at half-maximal effect
Procedure, shortened: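 Viability of MDA-kb2 cells was multiplexed with the luciferase AR readout; after 16 hr with compounds and R1881 at 0.5 nM final, CellTiter-Fluor fluorescence was recorded.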

[6] = qHTS assay to identify small molecule phospholipidosis (PLD) inducers (AID 1259344; active = well fitted curve in the direction sought with a large enough effect; an effect the other way counts as inactive or inconclusive)
Procedure, shortened: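 Fluorescent phospholipid staining (LipidTOX Red) measured by automated microscopy in fixed HepG2 cells after 24 h treatment; nuclei counterstained with Hoechst 33342; amiodarone as reference inducer.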

[7] = qHTS assay to identify small molecule HDAC inhibitors - cell viability counter screen (AID 1259365); also: series mostly up to about 92 µM; nearly all actives have a fitted effect of over 50% in size
Procedure, shortened: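 Wild-type HCT-116 cells, 1,500/well, cultured overnight, then compound-treated 2 h at 37 C. Viability measured as ATP luminescence with CellTiter-Glo after 30 min at room temperature.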

[8] = qHTS assay to identify small molecule antagonists of the sonic hedgehog signaling (Shh) pathway - cell viability counter screen (AID 1259367); also: nearly all actives have a fitted effect of over 55% in size; also: potency is read from the fitted curve at half-maximal effect
Procedure, shortened: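 Using CellTiter-Fluor, viability of Gli1-Luc reporter 3T3 cells is read by fluorescence in the wells used for the Shh luciferase assay. Treatment lasts 23 hr with conditioned medium, then reagent 1 hr at 37C.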

[9] = A CellTox Green Cytotoxicity Assay to monitor cytotoxicity in HepG2 cells - 0 hour (AID 1224882); also: nearly all actives have a fitted effect of over 35% in size
Procedure, shortened: (§1)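 Using 1536-well format, dye-containing HepG2 suspension was seeded, allowed 5 h at 37 C/5% CO2, dosed by pintool with compounds, positive and negative controls, and imaged for fluorescence across 40 h.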

[10] = A CellTox Green Cytotoxicity Assay to monitor cytotoxicity in HepG2 cells - 8 hour (AID 1224890); also: nearly all actives have a fitted effect of over 45% in size
Procedure, shortened: as §1

[11] = target: Androgen receptor (Homo sapiens) (UniProt P10275); experiment: qHTS assay to identify small molecule antagonists of the androgen receptor (AR) signaling pathway using the MDA cell line in the presence of 0.5 nM R1881 (AID 1259243); also: nearly all actives have a fitted effect of over 50% in size
Procedure, shortened: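 Reporter cells cultured without CO2 receive test chemicals, then 0.5 nM R1881 final; after 16 hr at 37C, ONE-Glo is added and light output recorded.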

[12] = qHTS assay to identify small molecule HDAC inhibitors (AID 1259364);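 also: wild-type HCT-116 cells with endogenous class I/II HDAC activity; top concentration of the series differs between compounds; nearly all actives have a fitted effect of over 45% in size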
Procedure, shortened: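 Read-out: luminescence of HDAC-Glo I/II reagent, 30 min RT, reflecting class I/II deacetylase activity in whole HCT-116 cells pre-exposed 2 h to DMSO-dissolved compounds.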

[13] = qHTS assay to identify small molecule agonists of the sonic hedgehog signaling (Shh) pathway - cell viability counter screen (AID 1259366); also: nearly all actives have a fitted effect of over 50% in size
Procedure, shortened: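 NIH/3T3-derived Gli1-Luc reporter cells, 2,000 per well, received compound after 4 h and were treated about 23 h at 37C. Viability measured in the same wells by CellTiter-Fluor fluorescence after 1 h.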

[14] = qHTS assay to identify small molecule agonists of the sonic hedgehog signaling (Shh) pathway (AID 1259368; calls by dose curve;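 also: NIH/3T3-derived 3T3Gli1-Luc cells carrying a stable Gli1-driven firefly luciferase reporter; series mostly up to about 92 µM; nearly all actives have a fitted effect of over 15% in size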)
Procedure, shortened: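 A Gli1 transcriptional response element controlled firefly luciferase in 3T3Gli1-Luc cells. Compounds and a positive control were added 4 hr after plating, and cells were incubated a further 24 hr at 37 C before luminescence detection.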

[15] = A CellTox Green Cytotoxicity Assay to monitor cytotoxicity in HepG2 cells - 32 hour (AID 1224883)
Procedure, shortened: as §1

[16] = A CellTox Green Cytotoxicity Assay to monitor cytotoxicity in HEK293 cells - 16 hour (AID 1224888); also: nearly all actives have a fitted effect of over 35% in size
Procedure, shortened: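 Fluorescence intensity, read at 0, 8, 16, 24, 32 and 40 h of compound treatment, reflected dye binding to DNA of dead HEK293 cells; compounds (23 nL, DMSO) were added 5 h after plating cells with reagent.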

[17] = target: Estrogen receptor (Homo sapiens) (UniProt P03372); experiment: qHTS assay to identify small molecule antagonists of the estrogen receptor alpha (ER-alpha) signaling pathway using the BG1 cell line in the presence of 0.1 nM 17-beta-estradiol (AID 1259244)
Procedure, shortened: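 Estradiol at 0.1 nM (final) stimulates the endogenous ER-alpha of VM7Luc4E2 cells carrying an ERE-driven luciferase; compounds are co-incubated 22 h at 37C and luciferase output quantified by luminescence.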

Androgen receptor (Homo sapiens), sequence (P10275 whole entry, looked up): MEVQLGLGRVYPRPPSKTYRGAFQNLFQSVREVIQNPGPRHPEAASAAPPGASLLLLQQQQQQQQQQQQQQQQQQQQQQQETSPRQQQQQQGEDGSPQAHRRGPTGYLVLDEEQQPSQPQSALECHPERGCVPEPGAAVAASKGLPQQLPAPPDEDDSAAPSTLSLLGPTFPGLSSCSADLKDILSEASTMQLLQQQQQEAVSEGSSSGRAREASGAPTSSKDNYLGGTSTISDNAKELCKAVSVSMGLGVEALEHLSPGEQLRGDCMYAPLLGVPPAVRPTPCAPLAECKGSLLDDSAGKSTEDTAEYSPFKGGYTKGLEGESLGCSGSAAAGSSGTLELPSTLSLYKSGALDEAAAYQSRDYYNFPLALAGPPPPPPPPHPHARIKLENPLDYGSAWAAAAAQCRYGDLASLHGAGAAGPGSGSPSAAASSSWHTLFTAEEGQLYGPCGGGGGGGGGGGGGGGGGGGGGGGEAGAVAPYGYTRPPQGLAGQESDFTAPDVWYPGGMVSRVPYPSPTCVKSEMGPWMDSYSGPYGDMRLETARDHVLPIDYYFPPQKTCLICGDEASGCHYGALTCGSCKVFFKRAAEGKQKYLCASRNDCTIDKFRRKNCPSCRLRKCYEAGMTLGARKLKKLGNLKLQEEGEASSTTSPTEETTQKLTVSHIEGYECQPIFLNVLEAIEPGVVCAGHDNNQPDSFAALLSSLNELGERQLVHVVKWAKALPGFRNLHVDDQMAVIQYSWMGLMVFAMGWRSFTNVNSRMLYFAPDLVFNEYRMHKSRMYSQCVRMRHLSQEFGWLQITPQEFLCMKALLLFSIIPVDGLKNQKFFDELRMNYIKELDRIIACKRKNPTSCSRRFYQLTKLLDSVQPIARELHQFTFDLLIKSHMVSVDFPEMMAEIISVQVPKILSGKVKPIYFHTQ
Estrogen receptor (Homo sapiens), sequence (P03372 whole entry, looked up): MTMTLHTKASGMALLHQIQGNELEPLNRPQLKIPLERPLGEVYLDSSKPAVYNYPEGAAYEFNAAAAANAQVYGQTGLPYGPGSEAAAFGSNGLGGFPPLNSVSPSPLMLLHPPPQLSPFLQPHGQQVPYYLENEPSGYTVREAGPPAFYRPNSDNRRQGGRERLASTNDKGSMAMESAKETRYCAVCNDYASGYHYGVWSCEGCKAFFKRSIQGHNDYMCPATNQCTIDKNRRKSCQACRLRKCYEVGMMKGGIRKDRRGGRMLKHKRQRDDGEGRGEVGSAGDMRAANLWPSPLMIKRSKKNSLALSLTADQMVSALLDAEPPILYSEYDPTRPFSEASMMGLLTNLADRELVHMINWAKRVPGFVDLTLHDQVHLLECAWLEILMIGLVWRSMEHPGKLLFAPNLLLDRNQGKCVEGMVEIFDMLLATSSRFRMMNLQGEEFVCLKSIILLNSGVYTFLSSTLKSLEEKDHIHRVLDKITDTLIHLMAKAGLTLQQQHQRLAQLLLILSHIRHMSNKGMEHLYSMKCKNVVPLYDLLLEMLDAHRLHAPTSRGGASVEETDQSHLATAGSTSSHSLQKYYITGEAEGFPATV

Compound	Potency [1]	Potency [2]	Potency [3]	Potency [4]	Potency [5]	Potency [6]	Potency [7]	Potency [8]	Potency [9]	Potency [10]	Potency [11]	Potency [12]	Potency [13]	Potency [14]	Potency [15]	Potency [16]	Potency [17]
S=c1[nH]c2ccccc2s1	inactive	inactive	inactive	inactive	inactive	inactive	inactive	48.6 µM (active)									
CCCCN(CCCC)c1ccc(C(=O)c2ccccc2C(=O)O)c(O)c1	inactive	inactive	inactive	inactive				inactive	inactive	inactive	inactive	inactive	inactive	inactive			
CCCCCCCC/C=C\CCCCCCCCOCCO	3.19 µM (active)		inactive	63.1 µM (active)	20 µM (active)		inactive	63.1 µM (active)	inactive			inactive		inactive	63.7 µM (active)	inactive	2.51 µM (active)
